# Assay results published in PubChem BioAssay.
# The source made the active and inactive calls.
# Experiments:
# [1] = E. coli DRC41 culture turbidity changes, primary screen, E. coli filamentation inducer project, strain DRC41, OD650, 48 h (AID 1152);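 also: E. coli MC1000 strain DRC41 lacking acrAB efflux pump and sulA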; settings: E. coli DRC41 (acrAB sulA), higher = more signal, called active from +8 up or from −8 down
# [2] = small-molecule binders of probe aLefty1, primary screen, biochemical, small-molecule microarray, 635/667 nm fluorescence (AID 1153); settings: higher = more signal;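 also: score merges spot fluorescence with signal-to-noise ratio from the scanned slide images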
# [3] = PSAC antagonists in infected red cells, primary screen, cell-based, P. falciparum Indochina, OD700, 1 h (AID 1154); settings: P. falciparum Indochina infected RBC osmotic lysis, higher = more signal, called active from +8 up or from −8 down
# [4] = PSAC antagonists in infected red cells, primary screen, cell-based, P. falciparum Indochina, OD700, 2 h (AID 1155);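 also: lysis reports solute entry through the parasite surface anion channel PSAC; channel blockers reduce lysis of infected cells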; settings: P. falciparum Indochina infected erythrocytes, osmotic lysis OD700; higher = more signal, called active from +8 up or from −8 down
# [5] = osmotic lysis modulators in infected erythrocytes, primary screen, PSAC antagonist project, cell-based, P. falciparum Indochina, OD700, 3 h (AID 1156); settings: higher = more signal, called active from +8 up or from −8 down
# [6] = PSAC antagonists in infected red cells, primary screen, cell-based, P. falciparum Indochina, OD700, 18 h (AID 1157); settings: P. falciparum Indochina infected erythrocytes, osmotic lysis OD700, 18 h; higher = more signal, called active from +8 up or from −8 down
# [7] = modulators of S6 phosphorylation in cells, primary screen, cell-based, A549, cytoblot, luminescence, serum-stimulated (AID 1158); settings: A549 phospho-S6 cytoblot, 5 h, higher = more signal;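 also: serum-stimulated A549 lung adenocarcinoma cells; signal is phosphorylated S6 detected by cytoblot immunostaining with HRP secondary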
# [8] = biological target: NADPH oxidase 2 (Homo sapiens) (UniProt P04839); assay: NOX2-dependent H2O2 signal modulators, primary screen, NOX inhibitor project, cell-based, HEK293-NOX2, PMA-stimulated, Amplex Red fluorescence (AID 1159); settings: 45 min, higher = more signal, called active from +8 up or from −8 down; also: test concentration not given here
# Chain of NADPH oxidase 2 (Homo sapiens) (P04839 whole entry, looked up): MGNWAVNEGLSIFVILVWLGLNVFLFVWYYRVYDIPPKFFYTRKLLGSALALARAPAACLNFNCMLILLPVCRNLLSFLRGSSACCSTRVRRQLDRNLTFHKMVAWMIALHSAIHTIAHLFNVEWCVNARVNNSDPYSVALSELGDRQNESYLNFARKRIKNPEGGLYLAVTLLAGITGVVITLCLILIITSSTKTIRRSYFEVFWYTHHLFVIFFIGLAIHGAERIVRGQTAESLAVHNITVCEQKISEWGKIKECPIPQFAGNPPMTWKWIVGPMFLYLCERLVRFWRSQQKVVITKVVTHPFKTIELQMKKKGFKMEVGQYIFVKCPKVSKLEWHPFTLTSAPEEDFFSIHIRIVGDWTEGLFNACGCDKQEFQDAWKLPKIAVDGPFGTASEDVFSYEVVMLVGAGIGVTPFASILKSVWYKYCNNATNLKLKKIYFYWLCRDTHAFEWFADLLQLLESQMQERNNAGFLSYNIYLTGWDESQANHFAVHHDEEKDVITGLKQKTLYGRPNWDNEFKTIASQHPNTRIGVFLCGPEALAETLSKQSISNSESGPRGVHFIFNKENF
# [9] = biological target: NADPH oxidase 4 (Homo sapiens) (UniProt Q9NPH5); assay: NOX4-dependent H2O2 signal modulators, primary screen, NOX inhibitor project, cell-based, HEK293-NOX4, tetracycline-induced, Amplex Red fluorescence (AID 1160); settings: 45 min, higher = more signal, called active from +8 up or from −8 down
# Chain of NADPH oxidase 4 (Homo sapiens) (Q9NPH5 whole entry, looked up): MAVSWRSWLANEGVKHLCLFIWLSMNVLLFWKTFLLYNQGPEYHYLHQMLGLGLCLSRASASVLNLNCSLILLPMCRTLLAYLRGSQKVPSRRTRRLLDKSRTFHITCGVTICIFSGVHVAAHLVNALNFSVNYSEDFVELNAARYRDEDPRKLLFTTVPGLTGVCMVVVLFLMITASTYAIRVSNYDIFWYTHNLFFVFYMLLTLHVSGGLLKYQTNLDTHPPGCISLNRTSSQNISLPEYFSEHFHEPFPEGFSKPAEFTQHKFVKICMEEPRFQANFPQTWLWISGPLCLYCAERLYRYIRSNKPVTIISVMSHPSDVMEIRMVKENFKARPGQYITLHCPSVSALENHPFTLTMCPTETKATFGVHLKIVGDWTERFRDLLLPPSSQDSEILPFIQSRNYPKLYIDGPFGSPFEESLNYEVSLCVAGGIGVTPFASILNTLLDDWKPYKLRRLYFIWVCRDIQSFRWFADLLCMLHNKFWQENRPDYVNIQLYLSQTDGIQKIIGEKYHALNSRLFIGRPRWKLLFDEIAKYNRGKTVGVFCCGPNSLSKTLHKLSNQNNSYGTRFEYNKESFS
# [10] = biological target: NADPH oxidase 5 (Homo sapiens) (UniProt Q96PH1); assay: NOX5-dependent H2O2 signal modulators, primary screen, NOX inhibitor project, cell-based, HEK293-NOX5, Amplex Red fluorescence (AID 1161); settings: HEK293-NOX5, ionomycin, 45 min, higher = more signal
# Chain of NADPH oxidase 5 (Homo sapiens) (Q96PH1 whole entry, looked up): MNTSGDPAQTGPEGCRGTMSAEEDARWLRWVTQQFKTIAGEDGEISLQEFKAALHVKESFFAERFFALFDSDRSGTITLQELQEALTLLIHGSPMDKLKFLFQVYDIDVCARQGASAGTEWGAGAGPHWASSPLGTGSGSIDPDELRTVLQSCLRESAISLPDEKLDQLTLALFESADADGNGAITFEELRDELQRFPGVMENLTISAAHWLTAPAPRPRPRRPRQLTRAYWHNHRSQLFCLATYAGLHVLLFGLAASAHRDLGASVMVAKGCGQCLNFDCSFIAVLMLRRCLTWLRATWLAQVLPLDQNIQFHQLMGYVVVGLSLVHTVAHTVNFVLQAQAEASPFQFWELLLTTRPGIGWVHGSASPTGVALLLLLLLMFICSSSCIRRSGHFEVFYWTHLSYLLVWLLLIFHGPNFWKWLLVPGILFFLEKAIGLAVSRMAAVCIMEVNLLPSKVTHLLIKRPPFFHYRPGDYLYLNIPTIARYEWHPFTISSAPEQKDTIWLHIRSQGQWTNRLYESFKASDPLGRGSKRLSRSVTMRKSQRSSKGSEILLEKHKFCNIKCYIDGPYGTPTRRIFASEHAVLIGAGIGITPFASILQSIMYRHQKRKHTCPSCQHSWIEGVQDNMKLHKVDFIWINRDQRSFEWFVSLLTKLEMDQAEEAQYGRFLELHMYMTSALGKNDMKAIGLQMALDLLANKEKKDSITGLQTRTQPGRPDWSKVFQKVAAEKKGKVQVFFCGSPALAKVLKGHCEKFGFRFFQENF
Structure (SMILES),z-score [1],composite z-score [2],z-score [3],z-score [4],z-score [5],z-score [6],z-score [7],z-score [8],z-score [9],z-score [10]
CC(CCN1CCCc2nc(C)c(C)cc21)=NO[C@@H](C)c1cc(-c2c(C)cc(C)cc2C)no1,1.22 (inactive),0.0402,3.44 (inactive),0.762 (inactive),1.35 (inactive),0.465 (inactive),0.124,-1 (inactive),-0.469 (inactive),0.221
O=C1C=C[C@@H](O)[C@@H]2[C@@H]3C(=O)N(C[C@@H]4CCCO4)C(=O)[C@@H]3CC[C@@H]12,0.0413 (inactive),0.0313,1.08 (inactive),0.979 (inactive),-0.0029 (inactive),0.281 (inactive),-0.382,1.71 (inactive),-0.0876 (inactive),0.283
CO[C@@H]1COC(=O)CC=C[C@@H](C)[C@H](OC)COC(=O)[C@@H](C)COC(=O)CC=C[C@H]1C,0.604 (inactive),-0.145,-0.52 (inactive),0.409 (inactive),-0.28 (inactive),0.377 (inactive),-0.0303,-0.387 (inactive),0.195 (inactive),0.479
COC(=O)CC=C[C@@H](C)[C@@H](C=NO[C@@H]1O[C@H](COC(C)=O)[C@@H](OC(C)=O)[C@H](OC(C)=O)[C@H]1OC(C)=O)OC,-0.477 (inactive),0.142,0.683 (inactive),0.547 (inactive),-0.193 (inactive),0.416 (inactive),-0.474,1.26 (inactive),0.729 (inactive),0.688
CCC1=NOC(CCC2CC(OC(=O)NCc3cccc4c3OCO4)CC3(CCCC(COC(=O)NCCc4ccccc4OC)O3)O2)C1 (stereo not given),0.572 (inactive),-0.0573,15.9 (active),2.99 (inactive),-0.501 (inactive),0.568 (inactive),0.0314,0.642 (inactive),-0.115 (inactive),0.0819
COc1cccc([C@H]2Oc3ccc(OC)cc3C(=NOC[C@@H](C)[C@H](OCc3ccccc3)C(C)C)[C@@H]2O)c1,-1.25 (inactive),-0.0428,2.57 (inactive),0.947 (inactive),0.0083 (inactive),0.612 (inactive),-0.891,-0.364 (inactive),-2.1 (inactive),-1.97
CCN1C(=O)[C@H]2[C@H]3[C@H](O)[C@H](O)CC(=O)[C@@H]3CC[C@H]2C1=O,0.0972 (inactive),-0.149,-0.0937 (inactive),-0.0275 (inactive),-0.403 (inactive),-0.138 (inactive),-0.108,-1.19 (inactive),0.1 (inactive),0.0328
CCOC(=O)NN=C1C[C@@H](O)[C@@H](O)[C@@H]2[C@@H]3C(=O)N(c4cccc(Oc5ccccc5)c4)C(=O)[C@@H]3CC[C@H]12,0.0433 (inactive),-0.0958,1.6 (inactive),-1.04 (inactive),0.0278 (inactive),-1.58 (inactive),0.742,-0.515 (inactive),0.209 (inactive),-1.33
CCOC(=O)[C@H](Cc1ccccc1)NC(=O)CCC1CC(OC(=O)NCCc2ccc(F)cc2)CC2(CCCC(COC(=O)NCc3ccccc3)O2)O1 (stereo not given in full),-0.713 (inactive),-0.152,-0.623 (inactive),-0.567 (inactive),-0.857 (inactive),-0.144 (inactive),0.0765,-0.0815 (inactive),1.21 (inactive),0.616
CCCCc1nc2c(c3c1C[C@H](C)OC3)CN(CCOc1ccccc1)CC2,0.19 (inactive),-0.0186,1.3 (inactive),-0.611 (inactive),0.128 (inactive),-0.421 (inactive),1.86,-0.201 (inactive),0.25 (inactive),0.747
COC(=O)CC=C[C@@H](C)[C@@H](C=NO[C@H](C)c1cn([C@H](CO)Cc2ccccc2)nn1)NS(=O)(=O)c1ccc(C)cc1,-0.0528 (inactive),0.173,2.17 (inactive),0.674 (inactive),0.605 (inactive),0.22 (inactive),-1.07,0.679 (inactive),0.685 (inactive),-0.0369
CCOC(=O)[C@H](CC(C)C)NC(=O)CCC1CC(OC(=O)NCc2cccc3ccccc23)CC2(CCCC(COC(=O)NCC3CCCCC3)O2)O1 (stereo not given in full),-0.398 (inactive),0.183,0.864 (inactive),-1.04 (inactive),0.552 (inactive),-1.35 (inactive),1.64,-2.61 (inactive),-1.93 (inactive),-2.79
Cc1cc2c(c(=O)o1)[C@@H](O)[C@H]1O[C@H]1C2=O,-1.63 (inactive),-0.0547,0.381 (inactive),0.716 (inactive),0.634 (inactive),0.348 (inactive),0.0719,1.6 (inactive),-0.899 (inactive),-1.31
O=C1[C@H]2[C@H]3[C@H](O)[C@H](O)CC(=NO[C@@H]4O[C@H](CO)[C@@H](O)[C@H](O)[C@H]4O)[C@H]3CC[C@H]2C(=O)N1c1cccc(Oc2ccccc2)c1,-0.024 (inactive),-0.286,0.257 (inactive),0.452 (inactive),0.253 (inactive),0.207 (inactive),-0.576,0.7 (inactive),0.325 (inactive),-0.54
COc1ccc(COC(=O)NN=C2C[C@@H](O)[C@@H](O)[C@@H]3[C@@H]4C(=O)N(Cc5ccccc5)C(=O)[C@@H]4CC[C@H]23)cc1,-0.0671 (inactive),0.641,8.9 (active),0.507 (inactive),-1.3 (inactive),-1.17 (inactive),-0.411,1.43 (inactive),0.954 (inactive),0.729
COC(=O)CC=C[C@@H](C)[C@@H]1C=C[C@H](O)[C@@H](CO)O1,0.372 (inactive),-0.472,0.0339 (inactive),0.447 (inactive),-0.27 (inactive),-0.0707 (inactive),0.338,0.418 (inactive),-0.23 (inactive),0.576
COc1ccc(O[C@H]2C=C[C@@H](c3ccccc3)O[C@@H]2COC(=O)CCC(C)=NOC(C)CN2CCCc3nc(C)c(C)cc32)cc1 (stereo not given in full),-0.343 (inactive),0.0004,8.59 (active),0.812 (inactive),0.54 (inactive),0.563 (inactive),-0.314,-2.38 (inactive),-0.643 (inactive),-1.35
COC(=O)[C@@H]1CC[C@@H](C)[C@H](c2ccc(Br)cc2)N1,-0.394 (inactive),0.0962,0.121 (inactive),-0.0391 (inactive),-0.242 (inactive),-0.191 (inactive),0.333,-3.29 (inactive),-0.185 (inactive),-0.781
CC(CCN1CCCCc2nc(C)c(C)cc21)=NOC[C@@H](O)COCc1ccco1,0.721 (inactive),-0.0559,1.56 (inactive),0.279 (inactive),0.876 (inactive),0.343 (inactive),0.327,-1.07 (inactive),-0.199 (inactive),-0.153
COC(=O)CC=C[C@@H](C)[C@@H](C=NO[C@@H](C)c1cc(-c2c(C)cc(C)cc2C)no1)NS(=O)(=O)c1ccc(C)cc1,-0.466 (inactive),0.0437,1.34 (inactive),-0.745 (inactive),0.971 (inactive),-1.89 (inactive),1.13,-0.868 (inactive),-0.115 (inactive),-1.47
COC(=O)CC=C[C@@H](C)[C@@H](C=NOC[C@@H](O)[C@H]1O[C@@H]2OC(C)(C)O[C@@H]2[C@H]1O)NS(=O)(=O)c1ccc(C)cc1,0.463 (inactive),0.165,-0.0598 (inactive),0.0216 (inactive),-0.268 (inactive),0.0967 (inactive),-0.979,0.214 (inactive),0.171 (inactive),0.829
COc1ccc(COC(=O)NN=C2C[C@@H](O)[C@@H](O)[C@@H]3[C@@H]4C(=O)N(c5ccc(F)cc5F)C(=O)[C@@H]4CC[C@H]23)cc1,-0.544 (inactive),0.545,30.2 (active),4.98 (inactive),2.52 (inactive),1.24 (inactive),-0.434,-0.407 (inactive),-0.481 (inactive),-0.876
